# Compound activity (PubChem)
# Hits are enriched below; roughly 1.3% of the tested compounds scored in any of these assays.
# MCL1 BIM primary = disrupts human MCL1 binding to BIM-BH3 peptide; Q07820; GST-MCL1 / FITC-Bim-BH3 fluorescence polarization; inhibition, % at 10.9 µM; 0.68% of 320,000 active;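 active = inhibition above the mean inhibition of all tested compounds plus 3 SD, set per campaign, cut at about 40% in these data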;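 note: higher means more loss of mP so more displacement of Bim peptide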
# MEX-5 binding = C. elegans MEX-5 TCR-2 RNA binding activity | MEX-5/FITC-TCR2 RNA binding, fluorescence polarization; stronger effect = lower value | Q9XUB2 | 0.38% of 300,000 active | AID 1832 | activity score (negative = inhibition of binding), % at 10 µM;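 active = inhibition past about -25% in most replicates, and total fluorescence under double the plate's negative control median, limit read from the data; inconclusive = replicates evenly split on the limit, or fluorescence at least double controls; inactive = too little inhibition in most replicates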
# Target sequence (Q9XUB2 whole entry, looked up): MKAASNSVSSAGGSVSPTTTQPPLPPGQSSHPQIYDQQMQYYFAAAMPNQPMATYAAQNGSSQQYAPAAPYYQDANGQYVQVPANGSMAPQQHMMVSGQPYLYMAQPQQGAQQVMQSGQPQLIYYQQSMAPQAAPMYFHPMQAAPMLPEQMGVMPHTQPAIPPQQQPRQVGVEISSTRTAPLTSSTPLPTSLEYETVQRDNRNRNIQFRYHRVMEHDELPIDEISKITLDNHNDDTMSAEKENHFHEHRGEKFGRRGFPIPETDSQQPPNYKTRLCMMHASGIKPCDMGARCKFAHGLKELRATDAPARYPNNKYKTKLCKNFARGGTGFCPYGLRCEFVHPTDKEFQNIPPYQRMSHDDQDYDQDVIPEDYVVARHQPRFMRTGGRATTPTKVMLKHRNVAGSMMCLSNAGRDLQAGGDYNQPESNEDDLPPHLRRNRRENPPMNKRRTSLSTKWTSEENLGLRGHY
# EBV gp42 block = EBV gp42 inhibition; Q1HVG2; Fluorescence polarization binding assay, mP read-out; inhibition, % (tested at 21.74 µM); 0.42% of 220,000 active; AID 1085; in the data active = inhibition above about 50%
# Bcl-xL primary = inhibitors of human Bcl-xL | Q07817 | 0.7% of 320,000 active | inhibition, % at 10.9 µM | GST-Bcl-xL / FITC-Bim BH3 peptide fluorescence polarization;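 active = inhibition above the mean of all tested compounds plus 3 SD, cutoff set per campaign, cut at about 30% in these data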;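 note: inhibitors lower millipolarization by displacing the labeled peptide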
# GLD-1 RNA inh = GLD-1-TGE RNA interaction inhibition (C. elegans); purified GLD-1 + fluorescein TGE RNA, fluorescence polarization; AID 2280; 0.44% of 320,000 active; inhibition, % at 5.96 µM;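 active = percent inhibition above a per-plate cutoff, the plate mean of test compounds plus 3 SD, cut at about 30% in these data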
# BCLXL inh confirm = counter-screen for MCL1 inhibitors: confirmation of human Bcl-xL inhibitors; 54% of 1,700 active; GST-Bcl-xL / FITC-Bim BH3 peptide FP binding; AID 2166; inhibition, % at 10.9 µM; shares compounds with MCL1 BIM primary;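 active = inhibition above a cutoff equal to the mean inhibition of all tested compounds plus 3 SD, cut at about 30% in these data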
# MCL1 BIM confirm = confirmation of human MCL1 and BIM-BH3 interaction inhibitors; 61% of 1,700 active; shares compounds with MCL1 BIM primary; inhibition, % at 10.9 µM; GST-MCL1 / FITC-Bim-BH3 fluorescence polarization;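 active = inhibition above the average of all tested compounds plus 3 SD, cut at about 40% in these data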
# GLD-1 TGE cf = GLD-1 TGE RNA interaction inhibition, confirmation | shares compounds with GLD-1 RNA inh | GLD-1/FL-TGE RNA fluorescence polarization, biochemical | inhibition, % at 5.96 µM | 10% of 550 active | AID 2459;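 active = average inhibition across triplicates above the hit cutoff set in the primary screen, cut at about 32% in these data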
# A number is an active result; - = inactive; ? = inconclusive; . = not tested or not shown; + = active, no number.
SMILES,MCL1 BIM primary,MEX-5 binding,EBV gp42 block,Bcl-xL primary,GLD-1 RNA inh,GLD-1 TGE cf,others
COc1cc2c(cc1OC)-c1c(OC)c(OC)c(OC)c3ccnc(c13)C2=O,55,-83,-,52,41,41,BCLXL inh confirm=59;MCL1 BIM confirm=56
COC(=O)CCCCC1SCC(NC(=O)c2ccccc2)C1Cl (stereo not given),46,-,53,48,38,-,
N#Cc1ccc(/C=C/C(=O)O)cc1,-,.,-,-,55,-,
CCCCCc1nc2c(c(=O)c3ccccc3n2C)c(=O)n1C1CCCCCC1,-,-,-,-,-,.,
CNC(=O)Oc1ccc2c(c1)C(=O)c1ccccc1CO2,-,-,-,-,-,.,
Cn1cccc1/C=C1/C(=O)NC(=S)N(Cc2ccc(F)cc2)C1=O,-,-,-,-,-,.,
CNC(=O)Oc1ccc(-c2cn3cc(Cl)ccc3n2)cc1,-,-,-,-,-,.,
CCN(CC)CCN1Cc2ccccc2C1=N,-,-,-,32,36,-,
CN(C)C(Cc1ccc(C#N)cc1)C(=O)c1ccccc1 (stereo not given),-,-,-,-,-,.,
CNC(=O)Oc1cccc(-c2cn3cc(OC(=O)NC)ccc3n2)c1,-,.,-,-,42,-,
Nc1ccc2nonc2c1[N+](=O)[O-],+,?,194,+,+,158,BCLXL inh confirm=+;MCL1 BIM confirm=+
